Rows were chosen to be rich in hits. Some 4% of all compounds tested hit in one or more screens of this group.
TWEAK Fn14 block = TWEAK-Fn14 signaling inhibition; TWEAK-stimulated Fn14 reporter cells, luciferase luminescence, 8 h; inhibition, % at 10 µM; 360,000 tested, 2% active; in the data active means inhibition above about 50%
HIF-2a block = inhibitors of HIF-2a; inhibition, % at 18.8 µM; 786-0 RCC cells HIF-2a reporter, luciferase luminescence, overnight; 360,000 tested, 0.72% active;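 active means inhibition of the luminescence signal of 40% or more relative to plate controls, in a single-dose primary screen at 18.75 µM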
Peg3 promoter = Peg3 promoter activity inhibition | inhibition, % at 20 µM | 360,000 tested, 1.7% active | AID 588405 | HeLa PEG-Prom luciferase reporter, luminescence, overnight;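 active means inhibition of at least 50% at 20 µM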
KKLEB cytotox = counter-screen for CF NF-kB inhibitors: cytotoxicity; KKLEB CF airway cells viability, ATPlite luminescence, overnight; active compounds read low; cells stimulated with P. aeruginosa culture filtrate; activity change (cytotoxicity), % at 5 µM; 360,000 tested, 0.36% active; AID 602141;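 active means corrected activity change at or below -50% at 5 µM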
CF NFkB inh = inhibitors of cystic fibrosis induced NF-kB. KKLEB NF-kB-GFP reporter, PAF-induced, GFP fluorescence overnight. 360,000 tested, 0.86% active. AID 588850. inhibition, % at 5 µM;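 active means at least 50% inhibition at 5 µM, scaled per plate between neutral and stimulator controls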;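 further: PAF is a Pseudomonas aeruginosa culture filtrate used as stimulus; plate controls were PAF-stimulated DMSO wells for no effect and unstimulated DMSO wells for full effect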
TROY NFkB inh = inhibitors of TROY-dependent NF-kB signaling; AID 1347056; inhibition, % at 10 µM; Q293 LMP1-TROYcd NF-kB luciferase reporter, 4 h; 360,000 tested, 0.98% active;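 active means compounds whose plate-normalised and pattern-corrected inhibition of the luciferase reporter signal at the single screening dose is 50% or more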
* = called active by the depositor; · = not tested or not shown.

SMILES | TWEAK Fn14 block | HIF-2a block | Peg3 promoter | KKLEB cytotox | CF NFkB inh | TROY NFkB inh
CCOC(=O)c1ccccc1Cc1nc2ccccc2c(=O)[nH]1 | -8 | 19 | 15 | -8 | -15 | -2
C/C(=N\NC(=O)c1ccc(O)cc1)c1ccc2c(c1)OCCO2 | 11 | -15 | -108 | 9 | 28 | -4
COc1ccc2nc3cc(Cl)ccc3c(Nc3cc(C(C)C)c(O)cc3C)c2c1 | 63* | -4 | 105* | -56* | 38 | 26
O=C(Cc1ccccc1Cl)Nc1cccc(S(=O)(=O)N2CCOCC2)c1 | 90* | 21 | 20 | 2 | 7 | 81*
CCC(=O)NC1CC2CCCC(C1)N2Cc1ccc(C)cc1 (configuration not stated) | 17 | 0 | 4 | 4 | -10 | -12
CC1COc2ccccc2N1C(=O)c1ccc(Cl)cc1 (configuration not stated) | 6 | 13 | 13 | 2 | 4 | -3
O=C1SCCC1NC(=O)C(c1ccccc1)c1ccccc1 (configuration not stated) | 6 | 19 | 18 | -10 | 2 | -17
NCCCn1c(C(=O)c2cc(Cl)c(N)c(Cl)c2)c2ccc([N+](=O)[O-])cc2[n+]1[O-] | -37 | 17 | 57* | -4 | -1 | -32
COc1ccccc1NC(=O)N1CCC(C(=O)c2ccc(F)cc2)CC1 | 9 | -8 | 7 | 11 | -2 | -4
O=C(/C=C/Sc1ccccc1)c1ccc(Cl)cc1 | 78* | -252 | -16 | -12 | -2 | 30
Cc1ccc(NC(=O)C2CCCN2S(=O)(=O)c2ccc3c(c2)n(C)c(=O)c(=O)n3C)c(C)c1 (configuration not stated) | 2 | 18 | -2 | 20 | -14 | 3
FC(F)(F)c1ccc(N2CCN(c3cc(-c4ccccc4)nc4ncnn34)CC2)nc1 | 80* | -3 | 14 | 13 | 4 | 67*
O=C(N/N=C/c1sc(=O)n(Cc2ccc(Br)cc2)c1Cl)c1ccco1 | 26 | 34 | 84* | -75* | 64* | -3
CN(C)c1ccc(C(=O)n2nnc3ccccc32)cc1 | 94* | -42 | -20 | -36 | 69* | 7
COc1ccc(S(=O)(=O)N(Cc2cc3ccc(OC)cc3[nH]c2=O)CC2COCCO2)cc1 (configuration not stated) | 3 | -54 | 1 | -1 | 4 | -35
COCCN(C(=O)COC(=O)CSc1ccc(Cl)cc1)c1c(N)n(Cc2ccccc2)c(=O)[nH]c1=O | 6 | 16 | 11 | 1 | 3 | 0
Cc1ccc(S(=O)(=O)Nc2ccccc2C(=O)Nc2nc(-c3ccc(F)cc3)cs2)cc1 | 93* | 9 | 41 | -58* | 49 | 75*
Cc1cccc(-n2ncc3c(N4CC(C)CC(C)C4)ncnc32)c1 (configuration not stated) | 11 | -324 | -362 | -10 | 3 | 33
O=C(NC1CCCC1)c1cccc(S(=O)(=O)Nc2ccccc2F)c1 | 24 | 4 | 7 | 15 | 6 | 2
Cn1c(CSCc2ccc(Cl)cc2)nnc1SCC(=O)Nc1nccs1 | 19 | 21 | 28 | 4 | -5 | 29
CCCCn1c(SCC(=O)Nc2cccc(OC)c2)nc2ccc(N3CCOCC3)cc2c1=O | 32 | -46 | 0 | 15 | -23 | 62*
O=C(NCc1ccccc1F)C1CCN(C(=O)Nc2ccc(F)cc2)CC1 | 99* | 16 | 2 | 1 | -4 | -17
CC1(C)CC(=O)C(C=Nc2ccc(O)c(N=CC3=C(O)CC(C)(C)CC3=O)c2)=C(O)C1 | 7 | -18 | 0 | -15 | 24 | -10
CCOc1ccc(CN2C(=O)CC(=O)N(S(=O)(=O)c3ccc(OCC)cc3)C2=O)cc1 | 7 | 9 | 11 | 15 | -3 | 6
CCn1c2ccccc2nc2cc3c(cc21)c(Cl)c(=O)c1ccccc13 | 17 | 54* | 62* | -38 | 81* | 19
SMILES | TWEAK Fn14 block | HIF-2a block | Peg3 promoter | KKLEB cytotox | CF NFkB inh | TROY NFkB inh
O=C(CCCN1C(=O)/C(=C/c2cccs2)SC1=S)Nc1ccc(C(=O)O)cc1 | -5 | 6 | 13 | 9 | -7 | -9
O=C(NCc1cc(Br)cc(Br)c1OC(=O)c1ccccc1[N+](=O)[O-])c1ccccc1 | 55* | -6 | 24 | 1 | 4 | 34
O=C1/C(=C\c2ccc(Cl)cc2)CCC1CNc1ccc(Cl)cc1 (configuration not stated) | 11 | 0 | 89* | 30 | -30 | -19
Cc1ccc([N+](=O)[O-])cc1N=Nc1c(C)[nH]n(C(N)=S)c1=O | -4 | 6 | -4 | 5 | -12 | 0
Cc1ccc(/C=N/Nc2ccnc3cc(Cl)ccc23)c(C)c1 | 19 | 8 | 111* | -36 | -16 | 41
CCOC(=O)C1CCN(S(=O)(=O)c2cccc(-c3cn4ccccc4n3)c2)CC1 | -1 | -25 | -3 | -10 | -1 | 12
Cc1nc2ccc(NC(=O)N3CCCCC3)cc2nc1C | 21 | -115 | -179 | -6 | 3 | 50*
Cc1ccc(-n2nc3c([n+]2[O-])CCc2c-3no[n+]2[O-])cc1 | 57* | -25 | 2 | 9 | -2 | -4
COc1ccc(NC(=O)c2ccccc2)cc1NS(=O)(=O)c1ccc(F)cc1 | -12 | 11 | 20 | 2 | -8 | 3
O=C(O)c1c(F)c(F)cc2ccccc12 | 107* | 17 | 5 | 2 | -13 | -2
O=S(=O)(Nc1ccc(O)c(Sc2nc3ccccc3s2)c1)c1cccc2ccccc12 | 50* | 25 | -33 | 2 | 23 | 67*
CC(=O)c1ccc(N2CCC(c3cc(-c4ccc(Cl)cc4Cl)n[nH]3)CC2)c([N+](=O)[O-])c1 | 88* | -3 | 21 | -2 | -3 | 49
O=C1CCc2cc(S(=O)(=O)NC3CCCCC3)ccc2N1 | 28 | 8 | 103* | -2 | -13 | 6
C=CCN(c1ccccc1)S(=O)(=O)c1cccc(C(=O)Nc2nc3ccccc3[nH]2)c1 | 54* | 6 | 10 | 0 | 12 | 15
CCOc1ccc(-c2cc(C(=O)NCCOC)[nH]n2)c(C)c1 | 5 | -66 | -33 | -1 | -17 | 1
Cn1c(-c2ccccc2F)cc2onc(-c3ccccc3)c2c1=O | 73* | -156 | -266 | -31 | -3 | 66*
O=C(OCc1c(-c2ccccc2)ncc2ccccc12)c1ccc(Br)cc1 | -31 | -19 | 8 | 8 | -3 | -26
O=c1c2cc(N3CCOCC3)ccc2[nH]c(=S)n1CCCN1CCCC1 | -19 | 16 | 4 | -2 | -9 | -10
O=C(CN1CCCCCC1)N/N=C/c1cccc(Cl)c1 | -7 | 20 | 6 | 14 | -4 | 12
CC(=O)c1c[nH]c(C(=O)Nc2ccc(N3CCCCCC3)cc2)c1 | 69* | -47 | -76 | 15 | -22 | 22
Cc1c(C(c2cccs2)c2c(C)n(C)n(-c3ccccc3)c2=O)c(=O)n(-c2ccccc2)n1C | 5 | 14 | 2 | 1 | 2 | 11
Cc1cc2ncn(CCOc3ccccc3C#N)c2cc1C | 55* | -40 | -32 | 4 | 6 | ·

Assay outcomes from PubChem.
